About 270 (0.079%) of roughly 340,000 compounds were called active.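 The calls were made as follows: active = activation above a cutoff set at the mean over all compounds plus 3 SD (cut at about 18% in these data); inactive = the rest.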 Shown is part of a subset that was picked to be rich in actives.

For the test, the target named is cAMP-dependent protein kinase catalytic subunit beta (Homo sapiens) + cAMP-dependent protein kinase type II-beta regulatory subunit (Homo sapiens) (UniProt P22694+P31323). The test can be described thus: activators of PKA-R2B holoenzyme, primary screen, biochemical, fluorescence polarization, Cy5-IP20, human (AID 504700).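 Also: higher means more holoenzyme dissociation and a rise in polarization.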 Conditions: PKA-R2B holoenzyme dissociation, at 11.4 µM, stronger effect = higher value, 0% DMSO only, 100% 113 µM cGMP, R2B truncated from residue 108, S112A mutant. A general note: Polarisation of emitted light reports the rotation of a fluorescent probe.
Chain of cAMP-dependent protein kinase catalytic subunit beta (Homo sapiens) + cAMP-dependent protein kinase type II-beta regulatory subunit (Homo sapiens) (P31323 whole entry, looked up, other chains not shown, the tested form may be a part): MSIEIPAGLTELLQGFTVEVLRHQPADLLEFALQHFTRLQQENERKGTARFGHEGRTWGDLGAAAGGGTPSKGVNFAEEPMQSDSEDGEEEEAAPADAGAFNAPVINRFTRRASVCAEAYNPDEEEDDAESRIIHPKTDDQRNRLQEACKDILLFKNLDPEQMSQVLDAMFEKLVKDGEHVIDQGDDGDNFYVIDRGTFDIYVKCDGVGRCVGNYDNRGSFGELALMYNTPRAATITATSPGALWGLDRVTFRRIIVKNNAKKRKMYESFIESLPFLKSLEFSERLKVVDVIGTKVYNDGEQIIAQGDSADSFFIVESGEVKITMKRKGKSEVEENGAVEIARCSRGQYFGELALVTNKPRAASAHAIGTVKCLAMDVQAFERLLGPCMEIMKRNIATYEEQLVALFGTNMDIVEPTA
On to `O=C(NCCN1CCOCC1)c1ccc2c(c1)N(Cc1cccc(Cl)c1)C(=O)c1ccccc1S2(=O)=O`, for which the activation is -0.88% (inactive).
The value for `C=CCOc1cccc(C2C(C(=O)c3ccc(C)o3)=C(O)C(=O)N2CCN2CCOCC2)c1` (stereo unspecified) was 2.21% (inactive); that for `O=C(Nc1cc(F)ccc1F)c1ccc2c(=O)n3c(nc2c1)CCC3` was 0.72% (inactive).
The value for `COc1cc2c(=O)n(C)c3ccccc3c2cc1OC` was -7.59% (inactive).
Then `C=CCOc1ccccc1CNn1c(C)n[nH]c1=S`, with 10.7% (inactive); and `COc1cc2nnn(-c3ccncc3)c2cc1OC`, with 5.36% (inactive); and `CCN1C(=O)[C@H]2[C@@H](c3ccccc3)N[C@]3(CCCN(Cc4ccc(C)cc4)C3=O)[C@H]2C1=O`, with 0.79% (inactive).
Turning to `CC(OC(=O)c1cccc(S(=O)(=O)N2CCOCC2)c1)C(=O)NCC1CCCCC1` (stereo unspecified), the activation is 12.7% (inactive).
The value for `O=Nc1c(O)cc(O)c2ccccc12` was -0.7% (inactive); that for `O=C(OCc1cn([C@@H]2C[C@H](c3ccc(Cl)cc3)N(Cc3cccs3)C[C@H]2O)nn1)c1ccccc1` was -14.6% (inactive); that for `CC1CCN(c2ccc3c(c2)S(=O)(=O)c2cc(C(=O)O)ccc2C3=O)CC1` was -8.29% (inactive).
As for `O=C1OCCC1=COCCCCOC=C1CCOC1=O`, the activation was 3.03% (inactive).
Then `O=S1(=O)CCN(Cc2ccccc2)CC1`, with -1.42% (inactive); and `CNC(=O)C[C@H]1C(=O)N(Cc2ccccc2)C[C@@H]1CSC`, with -9.1% (inactive); and `Cc1noc(C)c1NC(=O)N(C)C[C@@H]1Oc2cc(Br)ccc2S(=O)(=O)N([C@@H](C)CO)C[C@H]1C`, with -6.5% (inactive).
Then `O=S(=O)(NCCc1ccccc1)c1ccccc1`, with -0.17% (inactive); and `CCC(C)(C)NC(=O)CN(C(=O)CCC(=O)Nc1nccs1)c1ccc2c(c1)OCO2`, with 6.11% (inactive); and `C[C@H]1NS(=O)(=O)c2cc(Cl)ccc2O[C@@H]1c1ccccc1`, with -0.08% (inactive).
Then `C/C(COc1ccccc1)=N\NC(=O)c1nnn(-c2nonc2N)c1-c1ccc(C)cc1`, with -17.1% (inactive); and `COc1ccc(NC(=O)N(C)C[C@H]2Oc3ncc(C#C[C@@H](C)O)cc3C(=O)N([C@H](C)CO)C[C@H]2C)cc1`, with 2.12% (inactive); and `Cc1c(NC(=O)COC(=O)/C=C/c2cccc(F)c2)c(=O)n(-c2ccccc2)n1C`, with -14.1% (inactive).
As to `COC(=O)c1ccccc1N=NNc1ccc([N+](=O)[O-])cc1`, the activation is 7.66% (inactive).
Consider `Cc1cc(C)c2cc(C#N)c(N3CCNCC3)nc2c1`, for which the activation was 5.23% (inactive).
Then `O=C(CCN1CCCCC1)Nc1ccc(F)c(F)c1`, with -4% (inactive); and `O=C(CN(C(=O)CCC(=O)Nc1nccs1)c1ccc(F)cc1)NCc1ccc2c(c1)OCO2`, with 18.4% (active); and `Cc1nonc1C(=O)N/N=C/c1ccc(O)cc1`, with -0.48% (inactive).
`CCOC(=O)c1c(C)[nH]c(C)c1C(=O)COC(=O)/C=C/c1cccc([N+](=O)[O-])c1`: the activation was -7.22% (inactive).
Then `C[C@H]1CN([C@@H](C)CO)C(=O)CCCn2cc(nn2)CO[C@@H]1CN(C)S(=O)(=O)c1ccc(-c2ccccc2)cc1`, with -2.02% (inactive); and `CC1=C(C(=O)N2CCOCC2)CC(CC(=O)NCc2ccco2)C(=O)N1Cc1ccc(F)cc1` (stereo unspecified), with -2.68% (inactive).
The value for `O=C(c1ccc(F)cc1)N1CCCC(C(=O)N2CCCCC2)C1` (stereo unspecified) was -0.42% (inactive); that for `Cc1ccc([C@H]2N[C@]3(CCCN(CC4CCCCC4)C3=O)[C@H]3C(=O)N(Cc4ccccc4)C(=O)[C@@H]23)cc1` was -3.62% (inactive); that for `O=C(OCC(=O)N1CCCCCC1)c1cccc(Cl)c1Cl` was -0.23% (inactive).
The value for `CC1(C)CC(=O)C=C(c2ccc(COC(=O)c3cc(F)cc(F)c3)cc2)C1=O` was 4.64% (inactive); that for `O=C(COC(=O)CCc1c[nH]c2ccccc12)Nc1cccc(Cl)c1` was 1.73% (inactive).
Take `O=C1NC(Cc2ccccc2)c2nc3ccc(Br)cc3c(=O)n2-c2cc3ccccc3cc21` (stereo unspecified): the activation was -6.52% (inactive).
Then `N#CC1(Nc2ccc3c4c(cccc24)CC3)CCCCC1`, with -2.43% (inactive).
Then `COc1ccc(C(=O)NCC2CCCO2)cc1S(=O)(=O)NCc1ccc(Cl)cc1` (stereo unspecified), with -8.65% (inactive).
`O=C(CCc1ccc(O)cc1)NN=Cc1cc(Br)ccc1O`: the activation was -5.67% (inactive).
Consider `COc1cccc(Nc2nnc(SCC(=O)N3CC(C)OC(C)C3)s2)c1` (stereo unspecified), for which the activation was 19.7% (active).
The value for `CC1=C(C(=O)N(C)C)CC(CC(=O)NCCN2CCOCC2)C(=O)N1Cc1ccccc1` (stereo unspecified) was 10.5% (inactive); that for `COC(=O)[C@H]1C[C@H](OC(=O)NCc2ccccc2)[C@@]2(O)CN(S(=O)(=O)c3ccc(C)cc3)CC2[C@H]1C(=O)OC` (stereo partly specified) was 1.85% (inactive).
With `CCOC(=O)c1cc(-c2sc(NC(=O)c3ccccc3)nc2C)n(Cc2ccccc2)n1`, the activation was -0.16% (inactive).
For the molecule `Cc1cc(C)n2nc(C(=O)N3CCN(Cc4ccc5c(c4)OCO5)CC3)nc2n1`, the activation is -11.3% (inactive).
The value for `CN(c1ccccc1)S(=O)(=O)c1ccc(C(=O)NCc2cccnc2)cc1` was -3.42% (inactive).
Then `COc1ccc([C@H]2N[C@]3(CCCN(Cc4ccco4)C3=O)[C@H]3C(=O)N(C)C(=O)[C@@H]23)cc1`, with -1.07% (inactive).
The value for `COc1ccc(CN2C(=O)C(CC(=O)NCc3cccc4ccccc34)CC(C(=O)N3CCOCC3)=C2C)cc1` (stereo unspecified) was 2.78% (inactive); that for `O=C(NCc1nnnn1-c1ccc(Cl)cc1)c1ccc([N+](=O)[O-])o1` was -12% (inactive); that for `CCOC(=O)c1cc(-c2sc(NC(=O)c3ccccc3)nc2C)n(CCO)n1` was -2.07% (inactive).
As for `N#Cc1ccccc1CN1C(=O)S/C(=C/c2cccn2-c2cccc(C(=O)O)c2)C1=O`, the activation was 24.5% (active).
The value for `C[C@@H]1CN([C@@H](C)CO)C(=O)CCCn2nncc2CO[C@@H]1CN(C)S(=O)(=O)c1ccc(-c2ccccc2)cc1` was 8.61% (inactive); that for `CCCCN1CC(C)(C)[C@H](CC(=O)Nc2ccc(Br)cc2)C1=O` was -7.25% (inactive).

For the origin of these results see PubChem BioAssay AID504700 (The Scripps Research Institute Molecular Screening Center, 2011).
